Results: PubChem BioAssay AID1159580 (chemical genetic matrix, 2015)
“And” between values parts separate entries of the source, which are not always exact repeats. Equal entries are not always repeated. The campaign covered roughly 5,500 compounds. About 2,000 (36%) were called active. About 18% were inconclusive and are not listed. Cut-off read from the data, not from the text of the source: active = normalized growth mostly below about 0.91 (no sharp cut-off); inconclusive = no clear call, values can overlap the other calls; inactive = mostly above about 0.92. This is one part of the list.

Test: chemical genetic growth profiling, strain panel (AID 1159580);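 note: tested at 20 µM; growth read once vehicle control cultures reached saturation at 30 °C; 1 = growth at the plate median or of vehicle wells; lower values mean less growth of the strain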
Settings: S. cerevisiae deletion strains, growth OD

Measured: normalized growth

C[n+]1cccc(C(=O)[O-])c1
inactive: locus YAL013W, strain DEP1, active compounds read low 1.01 | locus YAL021C, strain ccr4, active compounds read low 1.02 | locus YAL026C, strain drs2, active compounds read low 0.972 | locus YAL030W, strain snc1, active compounds read low 0.982 | locus YBL061C, strain skt5, active compounds read low 0.975 | locus YBR009C, strain hhf1, active compounds read low 0.99 | locus YBR021W, strain FUR4, active compounds read low 1 | locus YBR023C, strain chs3, active compounds read low 0.963 | locus YBR171W, strain sec66, active compounds read low 0.958 | locus YBR229C, strain ROT2, active compounds read low 1.01 | locus YBR231C, strain swc5, active compounds read low 0.97 | locus YBR279W, strain paf1, active compounds read low 0.972 | locus YCL011C, strain gbp2, active compounds read low 0.97 | locus YCL016C, strain dcc1, active compounds read low 0.998 | locus YCL029C, strain bik1, active compounds read low 0.993 | locus YCL069W, strain vba3, active compounds read low 0.941 | locus YCR088W, strain abp1, active compounds read low 0.963 | locus YDL005C, strain med2, active compounds read low 0.952 | locus YDL035C, strain GPR1, active compounds read low 1.03 | locus YDL040C, strain nat1, active compounds read low 0.981 | locus YDL074C, strain BRE1, active compounds read low 1.03 | locus YDL101C, strain DUN1, active compounds read low 1.03 | locus YDL134C, strain PPH21, active compounds read low 1.07 | locus YDL185W, strain tfp1, active compounds read low 0.999 | locus YDL192W, strain arf1, active compounds read low 1.01 | locus YDR001C, strain nth1, active compounds read low 0.965 | locus YDR069C, strain doa4, active compounds read low 0.958 | locus YDR101C, strain arx1, active compounds read low 0.995 | locus YDR137W, strain rgp1, active compounds read low 0.974 | locus YDR150W, strain NUM1, active compounds read low 1.01 | locus YDR159W, strain sac3, active compounds read low 0.97 | locus YDR162C, strain NBP2, active compounds read low 1.07 | locus YDR195W, strain ref2 0.91 | locus YDR297W, strain sur2, active compounds read low 0.975 | locus YDR318W, strain mcm21, active compounds read low 0.994 | locus YDR334W, strain swr1, active compounds read low 0.965 | locus YDR335W, strain msn5, active compounds read low 0.952 | locus YDR388W, active compounds read low 0.996 | locus YDR392W, strain spt3, active compounds read low 0.987 | locus YDR502C, strain sam2, active compounds read low 1 | locus YEL003W, strain gim4, active compounds read low 0.964 | locus YEL037C, strain rad23, active compounds read low 0.964 | locus YEL061C, strain CIN8 (second series), active compounds read low 0.923 | locus YEL061C, strain CIN8, active compounds read low 1.01 | locus YER015W, strain faa2, active compounds read low 0.983 | locus YER016W, strain bim1, active compounds read low 0.967 | locus YER110C, active compounds read low 0.995 | locus YER111C, strain swi4, active compounds read low 0.942 | locus YER155C, strain BEM2 (second series), active compounds read low 0.992 | locus YER155C, strain BEM2, active compounds read low 0.999 | locus YER167W, strain BCK2, active compounds read low 1.02 | locus YFR010W, strain ubp6, active compounds read low 0.943 | locus YGL078C, strain dbp3, active compounds read low 0.997 | locus YGL086W, strain mad1, active compounds read low 1 | locus YGL167C, strain pmr1, active compounds read low 0.984 | locus YGL173C, strain kem1, active compounds read low 0.986 | locus YGL227W, strain vid30, active compounds read low 0.957 | locus YGL240W, strain doc1, active compounds read low 0.972 | locus YGL248W, strain PDE1, active compounds read low 1.02 | locus YGL253W, strain hxk2, active compounds read low 0.955 | locus YGR078C, strain PAC10, active compounds read low 1.04 | locus YGR135W, strain pre9, active compounds read low 1 | locus YGR229C, strain SMI1, active compounds read low 1.04 | locus YGR252W, strain gcn5, active compounds read low 0.966 | locus YHR013C, strain ard1, active compounds read low 0.981 | locus YHR027C, strain rpn1, active compounds read low 0.992 | locus YHR030C, strain SLT2, active compounds read low 1.01 and 1.03 | locus YHR079C, strain IRE1 (second series), active compounds read low 1.01 | locus YHR079C, strain IRE1, active compounds read low 1.02 | locus YHR094C, strain hxt1, active compounds read low 0.983 | locus YHR129C, strain ARP1, active compounds read low 1.02 | locus YHR142W, strain chs7, active compounds read low 0.955 | locus YHR200W, strain rpn10, active compounds read low 1.01 | locus YIL066C, strain RNR3, active compounds read low 1.05 | locus YIL073C, strain SPO22, active compounds read low 1.02 | locus YIL125W, strain kgd1, active compounds read low 0.984 | locus YIR030C, strain dcg1, active compounds read low 1.01 | locus YJL092W, strain hpr5, active compounds read low 0.937 | locus YJL095W, strain BCK1 (second series), active compounds read low 0.971 | locus YJL095W, strain BCK1, active compounds read low 1.07 and 1.01 | locus YJL115W, strain asf1, active compounds read low 0.956 | locus YJL129C, strain trk1, active compounds read low 0.936 | locus YJL134W, strain LCB3, active compounds read low 1.01 | locus YJL154C, strain vps35, active compounds read low 0.948 | locus YJL164C, strain tpk1, active compounds read low 0.985 | locus YJL166W, strain qcr8, active compounds read low 0.961 | locus YJL168C, strain set2, active compounds read low 0.999 | locus YJL187C, strain SWE1 (second series), active compounds read low 1.03 | locus YJL187C, strain SWE1, active compounds read low 0.97 | locus YJR043C, strain POL32, active compounds read low 1.04 | locus YJR066W, strain TOR1, active compounds read low 0.975 | locus YJR075W, strain HOC1, active compounds read low 1.03 | locus YKL009W, strain mrt4, active compounds read low 1 | locus YKL068W, active compounds read low 1.01 | locus YKL085W, strain MDH1 (second series), active compounds read low 1.01 | locus YKL085W, strain MDH1, active compounds read low 1.01 | locus YKL160W, strain elf1, active compounds read low 0.996 | locus YKR001C, strain vps1, active compounds read low 0.987 | locus YKR026C, strain gcn3, active compounds read low 0.952 | locus YKR091W, strain srl3, active compounds read low 0.966 | locus YLL001W, strain dnm1, active compounds read low 0.97 | locus YLL026W, active compounds read low 0.989 | locus YLL041C, strain sdh2, active compounds read low 0.963 | locus YLR027C, strain aat2, active compounds read low 0.983 | locus YLR039C, strain RIC1, active compounds read low 1.12 | locus YLR058C, strain SHM2, active compounds read low 1.02 | locus YLR102C, strain apc9, active compounds read low 0.997 | locus YLR113W, strain HOG1, active compounds read low 1.04 | locus YLR221C, strain rsa3, active compounds read low 0.972 | locus YLR258W, strain gsy2, active compounds read low 0.971 | locus YLR262C, strain YPT6 (second series), active compounds read low 0.947 | locus YLR262C, strain YPT6, active compounds read low 1.12 | locus YLR268W, strain sec22, active compounds read low 1.02 | locus YLR320W, strain mms22, active compounds read low 0.975 | locus YLR330W, strain CHS5, active compounds read low 1.02 | locus YLR342W, strain FKS1 (second series), active compounds read low 1.04 | locus YLR342W, strain FKS1, active compounds read low 0.948 | locus YLR357W, strain rsc2, active compounds read low 0.917 | locus YLR370C, strain arc18, active compounds read low 0.972 | locus YLR371W, strain rom2, active compounds read low 0.994 | locus YLR384C, strain iki3, active compounds read low 0.961 | locus YLR418C, strain cdc73, active compounds read low 1.02 | locus YML016C, strain PPZ1, active compounds read low 1.02 | locus YML032C, strain rad52, active compounds read low 1.01 | locus YML120C, strain ndi1, active compounds read low 0.968 | locus YML124C, strain tub3, active compounds read low 0.994 | locus YMR058W, strain fet3, active compounds read low 0.986 | locus YMR078C, strain ctf18, active compounds read low 0.998 | locus YMR125W, strain sto1, active compounds read low 0.939 | locus YMR129W, active compounds read low 0.975 | locus YMR205C, strain PFK2, active compounds read low 0.974 | locus YMR223W, strain ubp8, active compounds read low 1 | locus YMR231W, strain pep5, active compounds read low 0.975 | locus YMR263W, strain SAP30, active compounds read low 1.03 | locus YMR307W, strain GAS1, active compounds read low 1.02 | locus YNL067W, strain RPL9B, active compounds read low 1.03 | locus YNL071W, strain lat1, active compounds read low 0.961 | locus YNL153C, strain GIM3, active compounds read low 1.04 | locus YNL183C, strain NPR1, active compounds read low 0.981 | locus YNL209W, strain ssb2, active compounds read low 0.975 | locus YNL233W, strain BNI4, active compounds read low 1.03 | locus YNL248C, strain rpa49, active compounds read low 0.937 | locus YNL250W, strain rad50, active compounds read low 0.999 | locus YNL271C, strain bni1, active compounds read low 1 | locus YNL298W, strain CLA4, active compounds read low 1.02 | locus YNL307C, strain MCK1, active compounds read low 1 | locus YNL322C, strain KRE1 (second series), active compounds read low 0.948 | locus YNL322C, strain KRE1, active compounds read low 1 | locus YNR049C, strain mso1, active compounds read low 0.962 | locus YNR052C, strain pop2, active compounds read low 1 | locus YOL012C, strain htz1 1.15 | locus YOL147C, strain pex11, active compounds read low 0.996 | locus YOR001W, strain rrp6, active compounds read low 0.933 | locus YOR061W, strain CKA2, active compounds read low 1.02 | locus YOR069W, strain VPS5, active compounds read low 1.01 | locus YOR070C, strain gyp1, active compounds read low 0.987 | locus YOR080W, strain dia2, active compounds read low 0.978 | locus YOR083W, strain WHI5, active compounds read low 0.992 | locus YOR106W, strain vam3, active compounds read low 0.977 | locus YOR136W, strain idh2, active compounds read low 1 | locus YOR144C, strain elg1, active compounds read low 0.989 | locus YOR184W, strain ser1, active compounds read low 1.02 | locus YOR231W, strain MKK1, active compounds read low 1.04 | locus YOR265W, strain rbl2, active compounds read low 0.98 | locus YOR270C, strain vph1, active compounds read low 0.931 | locus YOR290C, strain snf2, active compounds read low 1.01 | locus YOR316C, strain cot1, active compounds read low 1.01 | locus YPL051W, strain arl3, active compounds read low 0.999 | locus YPL055C, strain LGE1, active compounds read low 1.02 | locus YPL078C, strain atp4, active compounds read low 0.963 | locus YPL106C, strain sse1, active compounds read low 0.932 | locus YPL240C, strain hsp82, active compounds read low 0.963 | locus YPL241C, strain CIN2, active compounds read low 1 | locus YPL256C, strain CLN2, active compounds read low 1.02 | locus YPR119W, strain clb2, active compounds read low 1.02 | locus YPR141C, strain kar3, active compounds read low 1.01 | locus YPR163C, strain tif3, active compounds read low 0.997 | locus YPR167C, strain met16, active compounds read low 1.01 | strain wtn01, active compounds read low 1.01
